Rows were chosen to be rich in hits. Some 17% of all compounds tested hit in one or more screens of this group.
TDP1 block = qHTS Assay for Inhibitors of Tyrosyl-DNA Phosphodiesterase (TDP1); 350,000 compounds, 0.28% hits; recombinant TDP1, AlphaScreen DNA substrate cleavage; AID 485290, 2010; Tyrosyl-DNA phosphodiesterase 1 (Homo sapiens), Q9NUW8; Potency, µM (top dose mostly 130 µM), for inactives: at the highest dose activity change, negative = inhibition, most hits filed as inhibitors; also: % is scaled to controls: 0 for no effect and ±100 for the full control effect; nearly all actives have a fitted effect of over 40% in size
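Recombinant human Tdp1 (E. coli-expressed, 1 nM final) preincubated with compounds 15 min at room temperature, then 5'-biotin/3'-phosphotyrosine-FITC DNA substrate (15 nM final) added for 5 min. AlphaScreen beads (10 ug/ml final) added 10 min; cleavage lowers signal.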
DT40 TDP1 CPT = qHTS for Inhibitors of human tyrosyl-DNA phosphodiesterase 1 (TDP1): qHTS in cells in presence of CPT. Potency, µM (series often up to 46.2 µM), inactives show top-dose activity change, negative = growth inhibition, actives largely listed as inhibitors. 420,000 compounds, 12% hits. AID 686979, 2013. chicken DT40 Tdp1-/-;hTDP1 cells + 20 nM CPT, ATP luminescence, 48 h; also: % is scaled to controls: 0 for no effect and ±100 for the full control effect; nearly all actives have a fitted effect of over 55% in size
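Cell growth measured by CellTiter-Glo luminescence after a minimum 48 h, 37 C compound exposure with 20 nM CPT in Tdp1-knockout DT40 cells stably expressing hTDP1, seeded 400/well; qHTS titration format.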
TDP1 cell noCPT = qHTS for Inhibitors of human tyrosyl-DNA phosphodiesterase 1 (TDP1): qHTS in cells in absence of CPT; DT40 Tdp1-/- hTDP1 cells, no CPT, ATP luminescence, 48 h; Potency, µM (doses to about 46.2 µM), inactives show at the top dose activity change, negative = growth inhibition, most hits filed as inhibitors; 420,000 compounds, 15% hits; AID 686978, 2013; also: % is scaled to controls: 0 for no effect and ±100 for the full control effect; nearly all actives have a fitted effect of over 55% in size
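Cells were dispensed at 400 per well, compounds added by pin tool, plates incubated ≥48 hr at 37 °C, then CellTiter-Glo added for 30 min at room temperature before luminescence reading. Line: DT40 Tdp1-/- complemented with hTDP1; camptothecin omitted.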
ClpP mod = qHTS Assay for Activators of ClpP; purified B. subtilis ClpP, FRET peptide cleavage, 20 min; ATP-dependent Clp protease proteolytic subunit (Bacillus subtilis (strain 168)), P80244; AID 651965, 2013; Potency, µM (series often up to 57.5 µM), for inactives: at the highest dose activity change, negative = active; 340,000 compounds, 1.9% hits; active = well fitted falling curve with a large enough effect; inconclusive = small, poorly fitted or top-dose-only effect; inactive = no such curve, though single readings can be large or run the other way; also: the source files actives as falling curves though it sought activators and does not explain the sign; nearly all actives have a fitted effect of over 65% in size
Target sequence (P80244 whole entry, looked up): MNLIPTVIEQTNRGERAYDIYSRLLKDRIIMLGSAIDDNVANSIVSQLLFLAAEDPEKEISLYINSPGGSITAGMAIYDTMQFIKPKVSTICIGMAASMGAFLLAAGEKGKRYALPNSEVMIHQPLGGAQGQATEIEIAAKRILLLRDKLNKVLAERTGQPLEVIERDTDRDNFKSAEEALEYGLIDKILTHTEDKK
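Purified B. subtilis ClpP, 10 microg/mL final in Tris/HCl pH8 with KCl, BSA, glycerol and Tween-20, cleaved an Abz/nitrotyrosine-quenched decapeptide. Fluorescence (ex 320, em 430) was read at 0 and 20 min at room temperature. Delta was normalized to 5.8 microM ADEP and DMSO/no-enzyme controls.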
Starred values were filed as active, the others as inactive; ? = inconclusive; nt = no result shown; [ ] = dose if it differs, or a comment. Unless noted, calls follow the shape of the dose curve; as a rule, active = well fitted curve in the direction sought with a large enough effect; inconclusive = small, poorly fitted or top-dose-only effect, or another doubt; inactive = no such curve, though single readings can be large; an effect the other way counts as inactive or inconclusive. Potency is read from the fitted curve at half-maximal effect.

SMILES	TDP1 block	DT40 TDP1 CPT	TDP1 cell noCPT	ClpP mod
Cc1ccc(Cn2c(CCCNC(=O)c3ccco3)nc3ccccc32)cc1	11%	?	?	-4%
Cc1ccc(OCC(=O)NNC(=S)NC(=O)C2CCCCC2)c(C)c1	6%	?	21µM*	1%
COc1cc(OC)c(NS(=O)(=O)c2cc(-c3cnc(C)o3)ccc2OC)cc1Cl	6%	21µM*	13µM*	0%
CCc1nc2c(OCc3cc(Cl)cc(Cl)c3)cccn2c1N(C)C(=O)c1ccc(OC)cc1	nt	18µM*	16µM*	-2%
Cc1cc(C)c2[nH]c(=O)c(CN(CC3CCCO3)S(=O)(=O)c3ccc4c(c3)OCCO4)cc2c1 (stereo not given)	5%	?	23µM*	?
CCc1ccccc1NC(=O)C(=O)NCC(c1cccnc1)N1CCN(c2ccccc2F)CC1 (stereo not given)	-4%	?	15µM*	1%
CC(=O)Nc1ccc(S(=O)(=O)NC2=C(N3CCN(Cc4ccccc4)CC3)C(=O)c3ccccc3C2=O)cc1	10%	10µM*	?	0%
Cc1cc(C)nc(-n2nc(C)cc2NC(=O)c2cccc(S(=O)(=O)N(C)C)c2)n1	2%	-10%	-8%	1%
CN(C1CCCCC1)S(=O)(=O)c1ccc2c(c1)c(=O)c(C(=O)O)cn2C	nt	-19%	-4%	1%
COc1ccccc1NC(=O)Cn1cc(S(=O)(=O)Cc2ccccc2)c2ccccc21	11%	?	?	-1%
Cc1ccc(Cl)cc1N1CCN(C(=O)Cn2ccc3ccccc3c2=O)CC1	-1%	16µM*	21µM*	-5%
COCC(=O)Nc1cc(C(=O)N2CC3CCC2C3)c2c(c1)nc(-c1ccncc1)n2C (stereo not given)	nt	9%[9.04 µM]	-4%	nt
CN(CC(=O)Nc1ccccc1C(=O)NC1CC1)Cc1cccs1	3%	1%	7%	-1%
CCC(Sc1ncccc1C(=O)Oc1cccc([N+](=O)[O-])c1)C(=O)Nc1ccccc1OC (stereo not given)	-1%	-3%	-30%	35µM*
CCCn1c2ccc(C)cc2c2n[nH]c(=S)nc21	nt	?	15µM*	-1%
COc1cccc(C2=CC(c3ccc(OC)c(OC)c3OC)n3nnnc3N2)c1 (stereo not given)	-5%	-22%	-22%	2%
CCN(CC)S(=O)(=O)c1ccc2c(c1)N(CC(=O)Nc1c(C)cccc1C)C(=O)CO2	-1%	2%	-3%	-4%
Oc1ccc(C2=CSC3=NCCN23)cc1O	nt	-4%	-18%	0%
O=C(Nc1cccc(S(=O)(=O)N2CCCC2)c1)c1cc(-c2ccccn2)nc2ccccc12	8%	23µM*	21µM*	nt
CN(Cc1ccco1)C(=O)c1ccc2c(c1)N(Cc1ccccc1F)C(=O)c1ccccc1S2	0%	21µM*	?	-17%
O=[N+]([O-])/C=C\c1ccc(N2CCOCC2)cc1	nt	15µM*	16µM*	0%
O=C1CC[C@H](C(=O)N2CCCCC2)N1	nt	-23%	-2%	nt
CCOC(=O)C1CCN(C(=O)c2ccc3c(=O)n4nc(Nc5cc(C)ccc5C)sc4nc3c2)CC1	7%	9.2µM*	18µM*	-13%
COc1ccc(Cl)cc1NC(=O)CSc1nc2c(oc3ccccc32)c(=O)n1Cc1ccco1	2%	?	?	-2%
COCCNC(=O)C(c1cccnc1)N(Cc1ccccc1)C(=O)Cn1nnc2ccccc21 (stereo not given)	3%	11%	-16%	1%
SMILES	TDP1 block	DT40 TDP1 CPT	TDP1 cell noCPT	ClpP mod
NCCNC[C@@H]1COC2(CCCCCCCCCCC2)O1	1%	?	23µM*	nt
O=C(CCCc1ccccc1)N=C1SC2CS(=O)(=O)CC2N1c1ccccc1F (stereo not given)	1%	4%	2%	-2%
CN(C)c1ccc(N=Nc2ccccc2C(=O)OCC(=O)NC2CCCC2)cc1	11%	26µM*	?	1%
O=C(c1ccc(COc2c(F)c(F)cc(F)c2F)o1)N1CCN(c2ccccc2)CC1	-2%	18µM*	12µM*	-2%
CCOc1cccc(C(=O)N(Cc2ccc(CC)cc2)C2CCS(=O)(=O)C2)c1 (stereo not given)	-1%	18µM*	?	-3%
C[C@@H]1COC(=O)[C@@H](CC(=O)OC(C)(C)C)C/C=C\C[C@@H](CC(=O)N[C@@H](CO)Cc2ccccc2)C(=O)N1	0%	?	?	0%
Cc1ccccc1Cn1c(C)c(C(=O)NCc2ccc(Cl)c(Cl)c2)sc1=O	nt	?	?	-1%
CC1(C)COC(Cn2c3ccccc3c3ccccc32)O1 (stereo not given)	-2%	?	?	nt
CCCCn1c(=NC(=O)C(C)(C)Oc2ccc(Cl)cc2)c(C(=O)OCC)cc2c(=O)n3ccccc3nc21	9%	-2%	-15%	4%
Cn1cc(C(=O)N/N=C/C2=C(N3CCOCC3)C(=C/c3ccc([N+](=O)[O-])cc3)/CC2)ccc1=O	nt	?	-27%	nt
Cc1ccc(NC(=O)c2ncn(CCCN(C)CCc3ccccn3)n2)cc1C	nt	-25%	-22%	1%
CCOc1nc(Nc2ccc(F)cc2)nc(N2CCN(c3ccc(OC)cc3)CC2)n1	5%	?	15µM*	-28%
Cc1ccc(/C=C/C(=O)N2CCN(Cc3ccccc3)CC2)o1	8%	?	?	1%
COc1ccccc1N=NNc1ccccc1OC	nt	?	?	-1%
COc1ccc(NC(=O)Cn2cnc3c(oc4ccccc43)c2=O)cc1OC	8%	-16%	-12%	1%
CC(=O)c1ccc(NC(=O)CCc2c(C)nn(-c3ccc4nnc(C)n4n3)c2C)cc1	5%	1%	-13%	-8%
C(=Nc1ccc2ccccc2n1)c1cccnc1	nt	?	-11%	3%
Cc1cccc(C)c1NC(=S)N1CCOCC1	1%	-3%	-13%	-1%
O=C(Nc1ccccn1)Nc1ccccc1Cl	2%	14%	10%	1%
COc1ccc(CCNC(=O)Nc2ccc3c(c2)c(=O)n(C)n3Cc2ccc(F)cc2)cc1OC	nt	?	?	4%
C/C(=N\NC(=O)Cn1ccc(C(F)(F)F)n1)c1ccco1	3%	3%	4%	nt
